SARS PLP yeast: blocks SARS-CoV papain-like protease in a yeast assay; S. cerevisiae expressing SARS-CoV PLpro, growth rescue; Potency, µM (doses to about 32.9 µM), inactives show at the highest dose activity, positive = growth rescue, actives largely listed as activators; actives 0.19% (n = 330,000); calls by dose curve; also: potency is read from the fitted curve at half-maximal effect; 0% is about no effect; nearly all actives have a fitted effect of over 55% in size
Cycloheximide cs: counter-screen hit for Shiga toxin inhibitors, cycloheximide. actives 12% (n = 300,000). cell reporter, cycloheximide protein synthesis inhibition counterscreen. max response, %; in the data active = max response mostly above about 13%, no sharp cut-off; inactive = mostly below about 14%; also: read at 38.3 µM for the half of the compounds with a filed dose; 0% is about no effect
AmpC inh detg: inhibitors of E. coli AmpC beta-lactamase with detergent; Potency, µM (doses to about 114 µM), for inactives: at the highest dose activity change, negative = inhibition, actives largely listed as inhibitors; AmpC hydrolysis of nitrocefin, absorbance 480 nm, 0.01% Triton; P00811; actives 0.041% (n = 370,000);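 also: potency is read from the fitted curve at half-maximal effect; 0% = no-compound wells and -100% = no-enzyme wells; nearly all actives have a fitted effect of over 25% in size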
Target sequence (P00811 whole entry, looked up): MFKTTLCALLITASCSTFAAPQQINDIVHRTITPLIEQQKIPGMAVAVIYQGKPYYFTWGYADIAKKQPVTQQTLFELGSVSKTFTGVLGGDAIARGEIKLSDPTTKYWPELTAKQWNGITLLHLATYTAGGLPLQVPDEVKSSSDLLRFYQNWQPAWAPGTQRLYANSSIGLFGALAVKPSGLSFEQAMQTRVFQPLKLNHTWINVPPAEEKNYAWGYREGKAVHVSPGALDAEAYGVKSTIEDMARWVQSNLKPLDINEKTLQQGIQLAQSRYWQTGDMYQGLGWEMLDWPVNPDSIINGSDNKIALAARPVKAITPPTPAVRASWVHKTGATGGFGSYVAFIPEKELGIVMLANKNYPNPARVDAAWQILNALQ
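20 mM phosphate pH 7.0 + 0.01% (detergent screen) or 0.0001% Triton X-100; 5.3 nM AmpC reagent; cpd preinc 15 min RT; nitrocefin (800 uM stock) to start; A480 q20 s × 4 min; Activity was normalised to no-enzyme and no-compound control wells.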
AmpC no deterg: AmpC beta-lactamase inhibition without detergent; Potency, µM (doses to about 57.1 µM), for the others: at the top dose activity change, negative = inhibition, most hits filed as inhibitors; actives 0.52% (n = 330,000); AID 485341; AmpC nitrocefin hydrolysis, absorbance 480 nm, 0.0001% Triton;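 also: potency is read from the fitted curve at half-maximal effect; plate controls were no compound for no effect and no enzyme for full effect; nearly all actives have a fitted effect of over 20% in size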
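20 mM phosphate pH 7.0 + 0.01% (detergent screen) or 0.0001% Triton X-100; 5.3 nM AmpC reagent; cpd preinc 15 min RT; nitrocefin (800 uM stock) to start; A480 q20 s × 4 min; Activity was normalised to no-enzyme and no-compound control wells.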
Shiga toxin inh: inhibitors of Shiga toxin in Vero cells; inhibition, % at 38.7 µM; actives 9.2% (n = 290,000); Vero cells, Shiga toxin protein synthesis inhibition reporter; AID 2315; in the data active = inhibition mostly above about 28%, no sharp cut-off; inactive = mostly below about 43%; also: 0% is about no effect
AMA1-RON2 inh: disrupts binding of P. falciparum AMA1 to RON2; AlphaScreen AMA1-biotinylated RON2 peptide binding; Potency, µM (titrated, usually from 58.2 µM), for inactives: at the top dose activity change, negative = inhibition, hits mostly inhibitors; actives 0.2% (n = 360,000); AID 720542;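 also: potency is read from the fitted curve at half-maximal effect; 0% = vehicle wells and -100% = peptide control; nearly all actives have a fitted effect of over 45% in size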
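AMA1 (3D7) with his tag at 25 nM final met compounds first, then biotinylated RON2 peptide at 25 nM; detection used donor plus acceptor beads, 10 µg/mL apiece, read by AlphaScreen after 30 min at room temperature.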
Active calls of the source: *; ? = inconclusive; / = not tested or not shown; + = active, no number; [ ] = another dose, or the depositor's remark. Many of the other results were omitted from the sample, so hits are more common in it than they were. Unless noted, calls follow the shape of the dose curve; as a rule, active = well fitted curve in the direction sought with a large enough effect; inconclusive = small, poorly fitted or top-dose-only effect, or another doubt; inactive = no such curve, though single readings can be large; an effect the other way counts as inactive or inconclusive.

SMILES	SARS PLP yeast	Cycloheximide cs	AmpC inh detg	AmpC no deterg	Shiga toxin inh	AMA1-RON2 inh
O=C(Nc1ccc(Br)cc1F)c1ccc2nsnc2c1	17.2%	32.7*	?	-21.1%	62.1*	0.0%
CCOc1ccc(-n2nc3ccc(N)cc3n2)cc1	-10.6%	35.7*	-12.9%	-15.3%	30.9*	2.5%
C/C(CC(=O)Nc1ccc([N+](=O)[O-])cc1)=N\NC(=O)c1ccccc1O	-3.2%	24.1*	-15.8%	-52.5%	/	75.3%
O=C(/C=C/c1ccco1)c1ccc(O)cc1	0.7%	38.0*	0.9%	-31.3%	84.1	/
O=C(/C=C\c1ccco1)Nc1cc([N+](=O)[O-])ccc1F	-23.3%	-0.9	-3.2%	-28.2%	8.2	-3.4%
CCOC(=O)N1CCC(c2cc(=O)n3[nH]cc(C(=O)OC)c3n2)CC1	5.1%	-2.5	?	7.94µM*	-1.5	7.2%
CC1CC(c2ccccc2)n2nc(NC(=O)CCc3ccccc3)nc2N1 (centres undefined)	5.9%	-2.0	-5.5%	-9.1%	-9.0	6.4%
Cc1ccc(NC(=O)CSCC(=O)NCc2ccco2)cc1	-1.5%	/	-13.7%	-17.3%	/	-4.1%
O=C(CCCC(=O)N(CC(=O)NC1CCCCC1)c1ccc(F)cc1)Nc1ccccn1	-1.3%	-2.1	-3.0%	70.9%	-3.1	0.7%
COc1cccc(-c2onc3ccc(C4(C)OCCO4)cc23)c1	-1.7%	25.8*	?	35.8%	31.1	4.5%
Cc1ccc(S(=O)(=O)Nc2ncnc3ccccc23)cc1	-0.7%	15.6	3.9%	-37.8%	26.8	20.3%
COc1ccc(C(=O)Nc2ccccc2C(=O)NC(Cc2ccc(O)cc2)C(=O)NNC(=O)c2ccc(C)cc2)cc1 (centres undefined)	8.2%	8.5	-18.3%	-14.6%	-6.0	101.4%
COc1ccc(NC(=S)N(CCCN2CCC(C)CC2)Cc2cccs2)cc1Cl	1.0%	-3.6	3.9%	-12.9%	6.3	-28.6%
CC(C)N(C(=O)CSc1nc2ccc(Cl)cc2[nH]1)c1ccccc1	/	/	9.9%	/	/	/
CCCSc1nc(C)cc(C)c1S(=O)(=O)c1ccccc1C	-14.0%	0.3	-17.1%	-39.3%	-8.7	26.7%
COc1ccc(CNc2nccn3ccnc23)cc1	/	/	/	/	/	56.2%
O=C(CCSCCC(=O)NN=Cc1cccc(Cl)c1)NN=Cc1cccc(Cl)c1	/	/	/	/	/	-2.2%
CC(C)(C)c1cc(C(=O)NNc2cc(C(F)(F)F)ccc2Cl)n(Cc2ccccc2)n1	-1.9%	28.1*	13.7%	-46.5%	43.4*	-17.7%
Cn1ccc(C(=O)Nc2ccc3c(c2)OCCO3)n1	-4.1%	48.9*	2.2%	-5.4%	71.4*	-9.2%
CN1CCCC1CCNc1ccc2oc3ccccc3c(=O)c2c1 (centres undefined)	-1.7%	25.3*	-17.9%	4.6%	43.9	2.0%
COc1cccc(C(=O)O/N=C(\N)CS(=O)(=O)c2ccccc2)c1	7.5%	56.3*	-13.4%	-13.6%	62.9*	3.6%
O=C(N/N=C/C(Br)=C\c1ccccc1)c1n[nH]c2c1CCC2	-44.5%	64.2*	3.5%	-49.3%	110.7*	55.6%
Cn1nc(C(F)(F)F)c2cc(C(=O)O)sc21	3.7%	7.6	-1.9%	-3.3%	-2.1	-13.0%
Cc1ccccc1NCc1nc2ccccc2n1C	-5.8%	55.3*	-3.9%	-11.3%	84.2*	9.0%
CC1(c2ccc3noc(-c4ccccc4)c3c2)OCCO1	-1.0%	-1.3	?	-14.2%	29.9	3.4%
SMILES	SARS PLP yeast	Cycloheximide cs	AmpC inh detg	AmpC no deterg	Shiga toxin inh	AMA1-RON2 inh
Clc1ccc(-c2ccc(CN3CCCCC3)o2)cc1	-1.6%	25.3*	?	1.9%	38.8*	-16.9%
COc1ccc(-c2noc(-c3ccoc3C)n2)cc1	14.5%	59.4*	3.5%	-11.9%	56.5*	-0.5%
CCOc1ccc(NC(=NCc2ccc3c(c2)OCO3)SC2CC(=O)N(c3ccc(OCC)cc3)C2=O)cc1 (centres undefined)	?	63.2*	1.1%	-23.4%	+	11.4%
COc1cccc(-c2nc(CS(=O)(=O)c3ccccc3)no2)c1	1.8%	50.8*	-2.3%	-25.9%	91.1*	0.3%
CCN(Cc1cnn(C)c1)C(=O)c1ccc2nc(Cc3ccccc3F)oc2c1	/	/	/	/	/	-3.4%
COc1ccc(CCN(C)C2CCCN(C(=O)CCSC)C2)cc1OC (centres undefined)	-0.8%	-2.2	?	-12.8%	-1.0	1.3%
CC(=O)c1c(C)[nH]c(C(=O)Nc2cccc(S(=O)(=O)N3CCCCC3)c2)c1C	-1.3%	/	-2.7%	-26.6%	/	-11.3%
COc1ccc(CC(=O)Nc2ccc3nc(C)sc3c2)cc1OC	-11.9%	1.7	-5.0%	2.9%	-0.8	18.4%
Cc1cccc(Oc2coc3cc(OC(=O)c4cc5ccccc5oc4=O)ccc3c2=O)c1	-8.8%	39.7*	-5.1%	-50.0%	37.8	-2.2%
CC1CCCN(C(=O)c2nn(C)c3c2CSc2ccccc2-3)C1 (centres undefined)	-2.5%	18.2*	-7.2%	31.3%	31.5	-1.8%
CCOC(=O)c1c(CSc2ccccc2)n(C)c2cc(Br)c(OCC(O)CNC(CO)(CO)CO)cc12 (centres undefined)	21.0%	-3.4	?	77.4%	-2.4	?
CN(C(=O)c1nn(C)c2c1CSc1ccccc1-2)c1ccc(F)cc1	-28.3%	-1.6	2.9%	61.2%	-3.2	6.7%
CC(NC(=O)c1cc(-c2ccncc2)nc2ccc(Cl)cc12)C1CCCO1 (centres undefined)	1.1%	13.2*	-10.6%	86.0%	38.0*	-6.8%
CC(C)(C)NC(=O)NC(=O)Cn1ccsc1=N	4.4%	-1.7	-15.4%	-24.5%	-11.4	-7.8%
O=Nc1ccc(NOC(=O)c2ccccc2Br)cc1	-58.8%	85.0*	-9.9%	-17.8%	127.4*	-20.4%
COc1cc(NC(=O)C2=C(N3CCOCC3)/C(=C\c3ccc(N(C)C)cc3)CCC2)cc(OC)c1OC	5.1%	45.6*	1.0%	-16.5%	77.5*	-29.7%
Cc1cc(NCc2ccco2)n2ncnc2n1	2.1%	-2.1	0.8%	-22.8%	-13.3	14.5%
CN(CCc1ccccn1)C(=O)Nc1ccc(Cl)cc1	/	31.8*	5.5%	/	96.8	7.6%
CC(=NCCc1c(C)[nH]c2ccc(OC(F)(F)F)cc12)C1=C(O)CC(c2ccccc2)CC1=O (centres undefined)	0.1%	-11.2	-2.0%	-0.2%	-10.0	-0.1%
O=P1(Oc2ccccc2)C[C@@H](O)[C@@H](O)[C@H](COCc2ccccc2)O1 (some centres undefined)	12.7%	-5.5	5.0%	-10.3%	-14.9	2.1%
Cn1c(=O)c(C(=O)NCC2CCCO2)c(O)c2ccccc21 (centres undefined)	-1.3%	26.9*	1.8%	37.5%	45.4	20.0%
NC(=O)Nc1ccc2c(c1)OCCO2	4.6%	51.7*	8.8%	-12.2%	102.7*	-3.3%
CC1(C)NC(=O)N(CCCOc2ccc(Br)cc2Cl)C1=O	-3.0%	40.0*	3.8%	53.8%	133.9*	16.7%
COC(=O)C1=C(C)C(c2ccc(OC)cc2OC)NC(=O)N1 (centres undefined)	?	-4.3	-7.7%	-6.1%	22.2	9.4%
CC(=O)Nc1cccc(NC(=O)CSc2ccc(C(F)(F)F)cc2[N+](=O)[O-])c1	13.2%	3.9	5.0%	6.2%	27.9	35.8%
COc1ccc(/C=C/C(=O)C2C(=O)C=C(C)OC2=O)cc1O (centres undefined)	-35.5%	17.4*	-12.1%	-58.3%	13.2	8.2%
CN1CCC[C@H]1CCNc1ccc2c(=O)c3ccccc3n(C)c2c1	/	/	/	/	/	-6.5%
Cc1nc(-c2ccccc2)nc(Cl)c1Cl	0.0%	1.8	-19.1%	-20.2%	13.4	-4.5%
O=C1NC(=O)C(C(CC(=O)c2ccccc2)c2ccccc2)C(=O)N1 (centres undefined)	0.2%	-4.2	0.2%	-27.4%	-9.7	-2.2%
